# In the library only some 19% were active in any assay of this set; here they are far more common.
# HT1080 IDH1KD tx – HT-1080 IDH1 knockdown cell toxicity (counter line); HT-1080 IDH1 knockdown viability, ATP luminescence, 48 h; Potency, µM (doses to about 46.1 µM), usual class: cytotoxic; actives 2% (n = 360,000)
#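 Knockdown cells (IDH1KD HT-1080) received compounds 2 h after plating at 750 cells/well and were kept 48 h at 37 °C in 5% FBS RPMI. A CellTiter-Glo luminescence read gave % activity for curve fitting.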
# ELG1 DNA repair – inhibitors of ELG1-dependent DNA repair in HEK293T cells. HEK293T ELG1-luciferase reporter, luminescence, 16 h; DNA damage induced by 5-fluorouridine. Potency, µM (highest dose often 46.1 µM), actives largely listed as inhibitors. actives 2.3% (n = 330,000); further: nearly all actives have a fitted effect of over 55% in size
#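 Step one: seed 2,000 cells per well. Step two: pin-transfer compound or DMSO alongside 5-fluorouridine. Step three: incubate 16 hr, 37 °C, 5% CO2. Step four: add ONE-Glo, wait 30 min, read luminescence.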
# DT40 TDP1 CPT – growth inhibition of DT40 Tdp1-/-;hTDP1 cells with camptothecin (screen for TDP1 inhibitors) | actives 12% (n = 420,000) | chicken DT40 Tdp1-/-;hTDP1 cells + 20 nM CPT, ATP luminescence, 48 h | Potency, µM (series often up to 46.2 µM), hits mostly inhibitors; further: nearly all actives have a fitted effect of over 55% in size
#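 Chicken DT40 Tdp1-/- cells complemented with human TDP1, 400 cells/well, exposed to compounds plus 20 nM camptothecin for at least 48 h at 37 C; viability read as ATP content by CellTiter-Glo luminescence.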
# HT1080-NT tox – kills 2HG-producing HT-1080-NT fibrosarcoma cells; HT-1080-NT fibrosarcoma viability, CellTiter-Glo ATP luminescence, 48 h; actives 1.6% (n = 360,000); Potency, µM (doses to about 46.1 µM), hits mostly cytotoxic; AID 686970;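 further: NT is the 2HG producing partner of a matched IDH1 knockdown line; nearly all actives have a fitted effect of over 55% in size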
#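 A 48-hour cytotoxicity screen used HT-1080-NT cells plated 2 hours before compound delivery. ATP-based CellTiter-Glo luminescence measured viability, normalized to DMSO and no-cell controls.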
# IL1B secr inh – inhibitors of inflammasome signaling (IL-1 beta secretion) | THP-1 LPS/ATP IL-1B secretion, AlphaLISA, 16 h; hits give low values | activity change, % at 57.5 µM | actives 4.7% (n = 360,000) | AID 743279; in the data active means activity change below about -50%; inconclusive means mostly about -30% to -49%
#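 THP-1 cells pretreated 1 hr with compounds (up to 57.5 uM final), then stimulated with LPS (250 ng/mL final) plus ATP (1.25 mM final); secreted IL-1B measured by AlphaLISA after 16 hr, decreased signal indicating inhibition.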
# DT40 TDP1 no CPT – qHTS for Inhibitors of human tyrosyl-DNA phosphodiesterase 1 (TDP1): qHTS in cells in absence of CPT. actives 15% (n = 420,000). DT40 Tdp1-/- hTDP1 cells, no CPT, ATP luminescence, 48 h. AID 686978, 2013. Potency, µM (doses to about 46.2 µM), hits mostly inhibitors; further: nearly all actives have a fitted effect of over 55% in size
#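 Cells were dispensed at 400 per well, compounds added by pin tool, plates incubated ≥48 hr at 37 °C, then CellTiter-Glo added for 30 min at room temperature before luminescence reading. Line: DT40 Tdp1-/- complemented with hTDP1; camptothecin omitted.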
# Numbers stand for hits; i = inactive; ? = inconclusive; nt = no result given; [ ] = remark or other dose. Unless noted, the call rests on the fitted dose curve; in most records, active means well fitted curve in the direction sought with a large enough effect; inconclusive means small, poorly fitted or top-dose-only effect, or another doubt; inactive means no such curve, though single readings can be large; an effect the other way counts as inactive or inconclusive.
SMILES,HT1080 IDH1KD tx,ELG1 DNA repair,DT40 TDP1 CPT,HT1080-NT tox,IL1B secr inh,DT40 TDP1 no CPT
Cc1ccc(SCc2cc(=O)[nH]c(Nc3nc(C)c4ccccc4n3)n2)cc1,i,i,12µM,i,i,?
O=C(C1CCC(Cn2c(=S)[nH]c3ccccc3c2=O)CC1)N1CCOCC1 (centres undefined),i,i,i,i,i,i
Cc1ccc(C(c2nnnn2C2CCCC2)N2c3ccccc3CC2C)cc1 (centres undefined),i,i,?,i,i,18µM
Cc1ccc(CN2C(=O)C(CC(C)C)Nc3ncnc(N4CCN(c5ccccn5)CC4)c32)cc1 (centres undefined),?,?,?,?,-56,18µM
CCNc1ncnc2c1cnn2C1CCCCO1 (centres undefined),i,nt,i,i,i,i
c1csc(C2=Nn3c(nnc3-c3ccncc3)SC2)c1,i,1.1µM,15µM,i,-75,15µM
COc1cccc(C2CC(c3cccs3)=NN2C(=O)CSc2nc3ccccc3o2)c1OC (centres undefined),i,?,26µM,i,i,23µM
COc1ccccc1CNC(=O)CCS(=O)(=O)c1ccc2c(c1)CC(C)N2C(=O)C1CC1 (centres undefined),i,i,21µM,i,i,23µM
O=C(CNCc1ccccc1)NCCCN1CCCC1=O,i,i,i,i,i,i
CCC[N+](C)(C)c1ccc(/C=C/c2ccnc3ccccc23)cc1,nt,nt,0.025µM,nt,nt,0.18µM
CCc1ccccc1Oc1nc(NC(C)C)nc2ccsc12,i,nt,?,i,i,?
CC1CCN(S(=O)(=O)c2ccc(C(=O)Nc3ncccc3O)cc2)CC1,i,i,?,i,i,15µM
COc1ccc(N2CCN(Cc3nc4ccsc4c(=O)[nH]3)CC2)cc1,i,i,i,i[9.24 µM],i,i
O=C(NNC(=O)c1cccs1)c1csc(N2CCOCC2)n1,i,i,i,i,i,i
O=C(CCS(=O)(=O)c1ccc(Br)cc1)Nc1ccc(Cl)c(C(F)(F)F)c1,nt,nt,?,nt,nt,21µM
CNS(=O)(=O)c1cn(CC(=O)NCc2ccc(OC)cc2)cc1S(=O)(=O)NC,i,i,i,i,i,i
O=C(CC(CC(=O)c1ccccc1)C(=O)O)c1ccccc1,i,i,i,i,i,i
CN1N=C(C(=O)N2CCCC(N3CCN(c4ccc(F)cc4)CC3)C2)CCC1=O (centres undefined),i,i,i,i,i,i
CNc1ccc(Br)cc(C(=O)/C=C/c2ccc(OC)cc2)c1=O,i,?,6.51µM,i,?,18.4µM
CC1(C)NC(=O)N(CC(=O)OCC(=O)Nc2cc(S(=O)(=O)N3CCCCC3)ccc2Cl)C1=O,i,i,i,i,i,?
Cc1ccc(C)c2sc(NC(=O)c3ccc(S(=O)(=O)N4CCC(C)CC4)cc3)nc12,nt,nt,?,nt,nt,16µM
O=C(N/N=C/c1cccnc1)c1ccc([N+](=O)[O-])cc1,i,i,i,i,i,i
CC1(c2ccc(Cl)cc2)NC(=O)N(CC(=O)NCc2ccc(F)cc2)C1=O (centres undefined),i,?,i,i,i,i
COc1cc(OC)c(NC(=O)c2cnn(-c3ccccc3)c2-n2cccc2)cc1Cl,nt,nt,i,nt,nt,i
C[C@@H]1O[C@@H](OC[C@H]2O[C@@H](Oc3c(-c4ccc(OCCO)c(OCCO)c4)oc4cc(OCCO)cc(O)c4c3=O)[C@H](O)[C@@H](O)[C@@H]2O)[C@H](O)[C@H](O)[C@H]1O,nt,nt,i,nt,nt,i
SMILES,HT1080 IDH1KD tx,ELG1 DNA repair,DT40 TDP1 CPT,HT1080-NT tox,IL1B secr inh,DT40 TDP1 no CPT
CCN1C(=O)/C(=C2/C=Cc3cc(C)ccc3N2CC)N(C)C1=S,i,i,23.1µM,i,?,20.6µM
COc1cccc(N=Nc2c(N)[nH]n3c(=O)cc(-c4ccccc4)nc23)c1,?,i,9.2µM,?,i,7.31µM
CCn1c(=NC(=O)CS(=O)(=O)c2ccccc2)sc2cccc(OC)c21,i,?,?,i,-59.1,13µM
Cn1nnnc1SC(C(=O)Nc1cccc(C(F)(F)F)c1)c1ccccc1 (centres undefined),i,i,i,i,-72,i
N#C/C(=C\c1cccs1)C(=O)NCc1ccccc1,i,i,12µM,i,i,21µM
CC1(C)Oc2ccc3ccc(=O)oc3c2CC1=O,nt,nt,i[9.04 µM],nt,nt,i[9.04 µM]
CCCc1nn2c(=O)cc(COC(=O)c3ccco3)nc2s1,nt,nt,i,nt,nt,i
Cc1ccc(CNC(=O)c2oc3c(c2C)-c2nn(Cc4ccc(Cl)cc4)cc2CC3)cc1,nt,nt,10µM,nt,nt,9.2µM
O=C(CCS(=O)(=O)c1ccc(Cl)cc1)Nc1nnc(-c2cccs2)o1,i,i,16µM,i,i,16µM
COc1cc(Br)c(C(=O)c2nccc3cc(OC)c(OC)cc23)cc1OC,i,i,23.1µM,?,i,18.4µM
CCN(c1ccccc1)S(=O)(=O)c1ccc(Oc2ccc(-n3ccnc3)cc2)nc1,?,i,5.2µM,?,?,8.2µM
Fc1ccc(-n2c(Cc3ccccc3)nnc2SCc2nc(-c3cccs3)no2)cc1,i,?,?,?,i,?
CC1CCC2(CC1)NC(=O)N(CC(=O)Nc1ccc(C(N)=O)cc1)C2=O (centres undefined),i,i,i,i,?,i
OCCC1CN(Cc2ccccc2OC2CCCC2)CCN1Cc1ccsc1 (centres undefined),i,i,?,i,i,15µM
CCN(CC)C(=O)CSc1nc2ncc(Br)cc2[nH]1,i,i,i,i,i,i
CN(Cc1ccccc1)Cc1nc2c(c(=O)n(C)c(=O)n2C)n1Cc1ccccc1Cl,i,14.6µM,25.9µM,i,i,11.6µM
CCc1ccccc1NC(=O)CCS(=O)(=O)c1ccc(OC)cc1,i,i,i,i,i,i
Cc1ccc(C(=O)Nc2ccc(Cl)cc2C)c(Cl)c1,i,?,i,i,i,?
C[C@@H]1CN([C@H](C)CO)C(=O)c2cc(Br)cnc2O[C@@H]1CN(C)C(=O)Cc1ccccc1,i,nt,i,i,i,i
CC1(C)CC(=O)C2=C(C1)OC1OC(=O)CC21C (centres undefined),i,i,i,i,i,i
O=S1(=O)CC(N2CCN(Cc3ccccc3F)CC2)CN1Cc1cn(Cc2cccc(Cl)c2)nn1 (centres undefined),i,nt,?,i,i,20.6µM
COc1cccc(-n2c(SCC(=O)Nc3cccc(Cl)c3)nc3c(oc4ccccc43)c2=O)c1,nt,nt,?,nt,nt,i
NS(=O)(=O)c1ccc2nc(NC(=O)Nc3ccccc3F)sc2c1,i,?,?,i,?,8.2µM
CCN(CC)c1ccc(/C=N/NC(=O)c2ccc(Br)o2)cc1,?,?,?,i,?,?
COc1cc(OC)cc(C(=O)NCC(=O)OCC(=O)/C=C2/N(C)c3ccccc3C2(C)C)c1,i,i,?,?,-60,16µM
